# Bioassay records from PubChem.
# Pf growth 48h – Primary qHTS for delayed death inhibitors of the malarial parasite plastid, 48 hour incubation. P. falciparum luciferase growth in erythrocytes, 48 h. Potency, µM (highest dose often 28.7 µM), inactives show at the top dose activity change, negative = inhibition, actives largely listed as inhibitors. 310,000 compounds, 5.9% hits. AID 504832, 2011; also: % is scaled to controls: 0 for no effect and ±100 for the full control effect
#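 Here the parasites carry a stable luciferase gene and grow inside erythrocytes in Albumax-based RPMI medium with compound for one erythrocytic cycle. Activity is scored as loss of luminescent signal.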
# Pf growth 96h – Primary qHTS for delayed death inhibitors of the malarial parasite plastid, 96 hour incubation | 320,000 compounds, 6.9% hits | P. falciparum luciferase reporter growth, 96 h | Potency, µM (highest dose often 28.7 µM), for inactives: at the highest dose activity change, negative = inhibition, most hits filed as inhibitors; also: % is scaled to controls: 0 for no effect and ±100 for the full control effect
#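 P. falciparum expressing integrated firefly luciferase grown in erythrocytes (2% hematocrit, 0.05% parasitemia final) with compounds for 96 hours at 37 C, 5% CO2. Growth inhibition read as loss of luminescence after adding luciferase detection reagent.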
# Sm TGR inh – qHTS Assay for the Inhibitors of Schistosoma Mansoni Peroxiredoxins; 360,000 compounds, 3% hits; Potency, µM (doses to about 114 µM), without a hit: at the highest dose activity change, negative = inhibition, hits mostly inhibitors; purified TGR, DTNB reduction, TNB absorbance 405 nm; also: % is scaled to controls: 0 for no effect and ±100 for the full control effect; nearly all actives have a fitted effect of over 60% in size
#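 TGR 20 nM + NADPH 100 uM (dispensed conc.), cpd preinc 15 min RT; start with NADPH (500 uM addition) then DTNB (15 mM addition). Kinetic TNB absorbance, 405 nm filter. Four-parameter Hill fit across titration.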
# SARS PLP yeast – qHTS of Yeast-based Assay for SARS-CoV PLP; S. cerevisiae expressing SARS-CoV PLpro, growth rescue; Potency, µM (series often up to 32.9 µM), inactives show top-dose activity, positive = growth rescue, usual class: activators; 330,000 compounds, 0.19% hits; calls by dose curve; also: 0% is about no effect; nearly all actives have a fitted effect of over 55% in size
# The depositor's hits bear a star; i = inactive; ? = inconclusive; / = no result given; [ ] = another dose, or the depositor's remark. In the library only some 12% were active in any assay of this set; here they are far more common. Unless noted, calls follow the shape of the dose curve; as a rule, active = well fitted curve in the direction sought with a large enough effect; inconclusive = small, poorly fitted or top-dose-only effect, or another doubt; inactive = no such curve, though single readings can be large; an effect the other way counts as inactive or inconclusive. Potency is read from the fitted curve at half-maximal effect.
SMILES,Pf growth 48h,Pf growth 96h,Sm TGR inh,SARS PLP yeast
CCC(=O)n1nc(-c2ccco2)nc1N,-11.7%,118.2%,-2.2%,8.3%
CCc1ccc(C(=O)CSc2nc3cc(S(=O)(=O)N4CCOCC4)ccc3n2CC)cc1,?,10.4µM*,0.0%,-30.9%
COc1ccccc1NC(=O)C(=O)Nc1ccc2c(c1)N(C(=O)C1CC1)CCC2,9.6%,10.6%,-3.4%,0.8%
CCCCCNC(=O)c1cc(S(=O)(=O)N2CCCC2)ccc1F,-14.0%,11.7µM*,0.5%,1.6%
COc1ccc(OCCn2c(N)nc3ccccc32)cc1,?,?,7.8%,-4.4%
Cc1cc(CN(C)C(=O)C2CCC(=O)N(CCc3cccc(F)c3)C2)on1 (stereo not drawn),4.6%,?,5.6%,-3.1%
CC(=O)C1=C(c2cccc([N+](=O)[O-])c2)N(C(C)=O)n2c(C)nnc2S1,?,?,22.4µM*,-3.1%
Cc1nc(Sc2ccc(Br)cc2)c(C#N)c(C)c1[N+](=O)[O-],?,9.28µM*,-12.4%,-1.1%
COc1ccccc1C(=O)NCCC(=O)NCCC12CC3CC(CC(C3)C1)C2,0.7%,-22.8%,2.0%,-1.0%
CO[C@H]1OC2O[C@@]3(C)CC[C@H]4[C@H](C)CC[C@@H]([C@H]1C)[C@@]24OO3 (stereo partly drawn),0.0048µM*,0.0048µM*,/,/
Cc1ccc(C(=O)NCCN2C3=NC[C@H](C)N3C[C@H]2Cc2ccc(O)cc2)cc1Br,?,13.1µM*,-4.6%,-1.6%
Cc1cc(NC(=O)CSc2nccn2C)no1,12.5%,16.4%[5.75 µM],0.1%,0.0%
Cc1cc(C)c2c(N)c(C(=O)c3ccccc3Cl)sc2n1,18.4%,28.8%,-1.3%,-0.2%
CCOC(=O)C1CCCN(C(=O)c2ccc3c(c2)N(Cc2ccccc2F)C(=O)c2ccccc2S3=O)C1 (stereo not drawn),/,/,-1.8%,/
CCN1CCN(Cc2ccc(NC(=O)c3cc(NC(=O)c4ccc5n[nH]nc5c4)cc(OC)c3)cc2C(F)(F)F)CC1,4.15µM*,2.33µM*,8.4%,-0.9%
COc1ccccc1NS(=O)(=O)c1cc(NC(=O)c2cc(=O)[nH]c3ccccc23)ccc1N1CCOCC1,10.4µM*,?,2.9%,0.4%
CCOc1cc(N2CCOCC2)c(OCC)cc1NC(=O)Cc1ccccc1OC,?,7.38µM*,7.8%,5.8%
CC(C)CC1Nc2ccc(C(=O)NCCCN3CCCCC3C)cc2NC1=O (stereo not drawn),-21.0%,26.5%,-9.2%,-4.2%
COc1ccc(OC)c(S(=O)(=O)N2CCCCC2C(=O)N2CCN(c3ccccn3)CC2)c1 (stereo not drawn),11.7µM*,24.8%,100.9%,19.4%
C/C(=N\NC(=O)c1nn(C)cc1Br)c1ccc(NC(=O)c2ccncc2)cc1,0.8%,4.15µM*,4.6%,5.3%
COc1ccc(CNC(=O)C2CCN(S(=O)(=O)N3CCCC3)CC2)c(OC)c1,-9.0%,24.2%,0.0%,-12.4%
COC1C=CO[C@@]2(C)Oc3c(C)c(O)c4c(O)c(c5c(nc6cc(C)ccn65)c4c3C2=O)NC(=O)/C(C)=C\C=CC(C)C(O)[C@@H](C)C(O)C(C)[C@@H](OC(C)=O)C1C (stereo partly drawn),6.75µM*,4.78µM*,/,/
COc1ccc(-c2cc(=O)oc3c(C)c(OC(C)C(=O)Nc4ccc(CN5CCOCC5)cc4)ccc23)cc1 (stereo not drawn),7.38µM*,3.7µM*,1.8%,-3.7%
Cc1nn(CC(=O)N2CCCc3ccccc32)c(C)c1[N+](=O)[O-],29.8%,?,9.4%,-0.3%
COc1cc(C#Cc2c(-c3cncn3C)n(C)c3ccc(Br)cc23)cc(OC)c1,/,/,/,-4.4%
SMILES,Pf growth 48h,Pf growth 96h,Sm TGR inh,SARS PLP yeast
COc1ccccc1C(CNC(=O)c1ccc(NS(=O)(=O)c2ccc3c(c2)OCCO3)cc1)N(C)C (stereo not drawn),?,11.7µM*,5.4%,-1.5%
O=C(C1=C[C@H](C2CC2)C[C@H](OCCCCO)O1)N1CCN(Cc2ccc3c(c2)OCO3)CC1,?,?,-24.9%,-0.4%
Cc1ccc(N2CC(C(=O)Nc3ccc(N4CCOCC4)cc3)CC2=O)cc1C (stereo not drawn),7.1%,?,-10.5%,3.0%
CCc1ccccc1-n1c(SCC(=O)NC)nnc1-c1ccco1,-6.5%,?,-19.2%,-2.8%
O=C(COC(=O)c1ccc(CO)cc1)Nc1ccc2ccccc2c1,0.0%,18.6%,-6.8%,-2.1%
CCCCCS(=O)(=O)c1oc(-c2cccs2)nc1S(=O)(=O)c1ccc(C)cc1,/,/,2.82µM*,/
Cc1onc(-c2ccccc2Cl)c1C(=O)NC(=S)Nc1ccccc1F,4.15µM*,46.0%,/,-2.5%
COc1ccc2c(CC(=O)Nc3ccc(OC)c(NS(=O)(=O)c4ccc(F)cc4)c3)coc2c1,?,14.7µM*,4.4%,-0.7%
COc1cccc(N2CCN(CC(=O)c3c[nH]c4ccc(OC)cc34)CC2C)c1 (stereo not drawn),11.7µM*,?,?,9.5%
COc1ccc(OCc2cc(C(=O)NCCCc3ccccc3)no2)c(Cl)c1,?,9.28µM*,-25.9%,-1.5%
Cc1c(C(=O)c2ccc(F)cc2)c2ccccn2c1CCc1ccccn1,0.0%,4.15µM*,-26.0%,-5.4%
CCN(CC)C1=NC(=[N+](CC)CC)c2ccccc21,0.738µM*,0.294µM*,0.0%,-1.4%
COc1ccccc1CNC(=O)c1ccc(CS(=O)(=O)c2ccc(C)cc2)o1,13.4%,18.6%,35.5µM*,-5.6%
CCSc1nc2c(c(=O)[nH]1)C(c1cccnc1)C(C(=O)OC)=C(C)N2 (stereo not drawn),-9.4%,124.5%,-5.4%,1.9%
O=C(CN1CCN(C(=O)c2cccc(S(=O)(=O)N3CCCC3)c2)CC1)Nc1ccccc1Cl,10.4µM*,?,-29.1%,1.3%
COc1cc(-c2nc3ccccn3c2NCC2CCCO2)ccc1O (stereo not drawn),6.2%,43.1%,-29.2%,2.0%
CCn1c(=O)c2sccc2n(Cc2ccccc2)c1=O,?,-10.0%,6.1%,9.5%
Cc1cc(C)c(/C=C/c2onc(C)c2S(=O)(=O)N2CCC(C(=O)Nc3ccc(Cl)c(C(F)(F)F)c3)CC2)c(C)c1,/,/,-1.8%,/
Nc1nc(Nc2ccc(Cl)cc2)nc2ccccc12,/,?,0.3%,-33.7%
C1=C(c2ccccc2)CCN(c2ncnc3nc[nH]c23)C1,-7.4%,?,50.1µM*,-4.7%
O=C(CCCC1=NS(=O)(=O)c2ccccc2N1)NCCc1ccc(Cl)cc1,-5.9%,3.9%,-8.9%,0.7%
CC(C)(C)[C@]1(O)CCN2CC3c4ccccc4CCc4cccc(c43)[C@@H]2C1 (stereo partly drawn),13.5µM*,12µM*,/,/
Cc1cccc(CSc2nn3c(=O)c(C)nnc3s2)c1,10.4µM*,?,?,-8.1%
O=C(CC1C(=O)N(Cc2ccccc2)C(=S)N1CCN1CCOCC1)Nc1ccc(F)cc1 (stereo not drawn),1.85µM*,-8.3%,/,0.7%
O=c1n(Cc2ccccc2Cl)c2sc3c(c2c2ncnn12)CCCC3,?,93.8%,7.1%,7.6%
COc1ccc(C(=O)NCC(c2ccc(N(C)C)cc2)N2CCCC2)cc1 (stereo not drawn),/,/,-11.4%,/
O=c1/c(=C\c2cccc(O)c2)sc2nc(-c3ccccc3)c(-c3ccccc3)n12,-4.4%,47.3%,4.0%,-2.3%
Cc1ccc(/C=C/C(=O)NCCc2ccccc2)o1,83.0%,?,3.16µM*,-7.1%
